# Measured values as given in PubChem BioAssay (NCI).
# About 83,000 compounds went through this panel and 20% of them were active in at least one assay; those are over-represented in the sample as a whole.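 Cells were grown in 96-well plates and exposed to the test compound at a single concentration for 48 hours; results are reported as percent growth, with values below 10 considered active.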 A number with no mark means an inactive call. The source made the active and inactive calls.
# Experiments:
# Experiment in all cases: NCI-60 one-dose screen, 48 h (100 = growth as untreated, 0 = no growth, -100 = all killed)
# Settings in all cases: 10 µM unless noted
# [1] = tested on: T-47D breast
# [2] = tested on: BT-549 breast
# [3] = tested on: MDA-MB-435 melanoma
# [4] = tested on: SW-620 colon
# [5] = tested on: MCF7 breast
# [6] = tested on: HCT-116 colon
# [7] = tested on: HCC-2998 colon
# [8] = tested on: KM12 colon
SMILES,growth [1],growth [2],growth [3],growth [4],growth [5],growth [6],growth [7],growth [8]
N#CC1=C(N)Oc2c(ccc3ccccc23)C1c1cc2ccccc2n2nnnc12 (centres undefined),25%,16.2%,-27.7% (active),9.58% (active),9.81% (active),-5.37% (active),46.9%,18.1%
O=C(/C=C/c1ccco1)Nc1ncc(Cc2ccc(F)cc2)s1,49.3%,24.2%,-17.6% (active),25.4%,15.8%,19.5%,7.46% (active),16.1%
N#C/C(=C/C=C/c1ccccc1)S(=O)c1ccccc1 (centres undefined),-20.1% (active),-77.9% (active),-29.8% (active),-40.4% (active),-40.2% (active),-89.6% (active),-88.9% (active),-42.4% (active)
Cc1[nH]c(C2CC(c3ccc(C(F)(F)F)c(F)c3)=NN2C)c(C)c1C(=O)NCC(F)(F)F (centres undefined),93.9%,107%,100%,103%,80.7%,101%,105%,97.8%
NC(=O)[C@@H]1Cc2ccccc2CN1C(=O)c1ccc2c(c1)Cc1ccccc1-2,57.2%,63.1%,77.7%,110%,70.8%,81.1%,98.9%,88.6%
Cn1cc(-c2csc(-c3cn(C)c4ccc(F)cc34)n2)c2cnccc21,-44.1% (active),84%,-90.7% (active),-67.1% (active),-49.3% (active),-90.3% (active),-78.4% (active),0.588% (active)
Cn1ccnc1C(=O)/C=C/c1ccc(C(=O)Nc2ccccc2F)cc1,38.3%,-13.2% (active),1.95% (active),13.5%,13.4%,8.83% (active),88%,13.8%
Cc1ccccc1NC(=O)Cn1cc(CN2CCN(c3ccnc4cc(Cl)ccc34)CC2)nn1,92.4%,93.4%,99.4%,94.2%,93.9%,100%,93.3%,91.5%
COC1=C(OC)C(=O)C(CCCCCCCCCCO)=C(C)C1=O,19.3%,87.4%,-51% (active),103%,30.2%,52.9%,115%,67.5%
CC(=O)c1ccc(Nc2nccc(-c3ccc(Cl)cc3)n2)cc1,80.2%,100%,104%,92.6%,76.8%,62.9%,114%,94.7%
C#C[C@]1(O)CC[C@H]2[C@@H]3CC=C4c5sc(-c6ccccc6)nc5CC[C@]4(C)[C@H]3CC[C@@]21C,92.7%,86.2%,93.6%,89.9%,51.2%,78.2%,97.4%,78.9%
O=CN1N=C(c2cccc(Nc3ccncc3)c2)CC1c1ccc2c(c1)OCO2 (centres undefined),79.1%,106%,92.1%,102%,81.7%,83.1%,98.5%,98.4%
COc1ccc(C(c2cc(OC)c(OC)c(OC)c2)n2cncn2)cc1O (centres undefined),35%,11.3%,-46.2% (active),29.1%,17.9%,7.25% (active),25.3%,21.8%
CCCn1cnc2c(c1=N)C(c1ccc(Cl)cc1)c1sc3c(F)cccc3c1O2 (centres undefined),64.6%,105%,77.7%,55.5%,32.3%,57.8%,-20% (active),66.6%
COc1c(O[C@@H]2OC(CO)[C@H](O)[C@H](O)C2O)cc2oc3cc(O)c(CC=C(C)C)c(O)c3c(=O)c2c1CC=C(C)C (some centres undefined),70.8%,102%,94.3%,104%,92.8%,88.8%,95.9%,106%
COc1ccc(C2=C/C(=C\c3ccccc3O)C(=O)N2Cc2ccccc2)cc1,68.9%,70.4%,-4.21% (active),92.2%,62.8%,72.5%,107%,70.3%
Oc1ccc(Cc2ccc(O)c3ncccc23)c2cccnc12,-3.14% (active),29.4%,12.6%,16.7%,3.18% (active),15.2%,19.2%,15.8%
CCOc1ccc(N2C(=O)CCSC2=S)cc1,104%,108%,98%,104%,100%,112%,104%,107%
C1=C2CCCC3=Cc4ccccc4OC23Oc2ccccc21,31.9%,26.4%,-41.6% (active),18.1%,13.5%,24%,58.4%,19.8%
CC/C(=C(/c1ccc(Cl)cc1)c1ccc(OCCCN(C)C)cc1)c1ccc(OC)cc1,51.1%,86.1%,64.7%,4.55% (active),9.13% (active),46.6%,16.8%,31.7%
COC(=O)c1c(C)nc(C)c2c1C(=O)C(Br)=C(NCCCCO)C2=O,76.9%,91.2%,-25.3% (active),67.8%,37.8%,34.3%,78.7%,61.9%
CCCCC/C=C/CCC(=O)N[C@H]1[C@H](Oc2c3cc4cc2Oc2ccc(cc2Cl)[C@@H](O[C@@H]2O[C@H](CO)[C@@H](O)[C@H](O)[C@H]2NC(C)=O)[C@@H]2NC(=O)[C@H](NC(=O)[C@@H]4NC(=O)[C@H]4NC(=O)[C@@H](Cc5ccc(c(Cl)c5)O3)NC(=O)[C@@H](N)c3ccc(O)c(c3)Oc3cc(O)cc4c3)c3ccc(O)c(c3)-c3c(O[C@H]4O[C@H](CO)[C@@H](O)[C@H](O)[C@@H]4O)cc(O)cc3[C@H](C(=O)O)NC2=O)O[C@H](CO)[C@H](O)[C@@H]1O,119%,107%,100%,102%,98.5%,101%,101%,111%
Cn1cc(-c2ccc3occ(-c4cccc(-c5ccncc5)c4)c3n2)cn1,-6.42% (active),10.9%,-2.73% (active),17.8%,6.54% (active),10.4%,45%,12.4%
CS(=O)(=O)c1ccc(/C(=N/NC(N)=S)c2ccc(F)cc2)cc1,88.2%,102%,102%,101%,89.9%,95.7%,104%,101%
FC(F)(F)c1cc(N2CCCCC2)nc(NCCCNc2ccnc3cc(Cl)ccc23)n1,37.7%,61.2%,76%,94.3%,43.7%,39.3%,37.5%,64.7%
CCOC(=O)CC1CSC(N/N=C(/C)c2cccc(C(F)(F)F)c2)=N1 (centres undefined),104%,85.6%,101%,104%,90.5%,96.9%,101%,97.7%
CCN(CC)CCN1C(=O)c2c(c(C)c3c(oc4cc(OC)ccc43)c2C)C1=O,104%,98.2%,95.6%,96.3%,-8.69% (active),94.1%,103%,102%
O=C1c2ccccc2-c2c1c1ccncc1c(=O)n2CCCn1ccnc1,23.6%,46.7%,86.3%,18.7%,9.35% (active),5.31% (active),73.9%,32.8%
